Assay results published in PubChem BioAssay (Tox21).
Several values for one entry are separate records, joined by “and”; a condition that tells them apart may be missing. Equal values may be shown once. Records with an inconclusive call do not appear. More than one record can exist for a structure, and the calls need not agree. Activity calls are given as the source filed them. Unless noted, calls follow the shape of the full dose curve.

Legend:
[1] = target: Gonadotropin-releasing hormone receptor (Homo sapiens) (UniProt P30968); test: Human gonadotropin-releasing hormone receptor (GnRHR) small molecule agonists, calcium flux assay in GnRHR-HEK293 cells (AID 1920063); also: nearly all actives have a fitted effect of over 35% in size; also: potency is read from the fitted curve at half-maximal effect
Summary of the method: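 Agonist mode: compounds at 15 concentrations, in triplicate, went onto calcium dye-loaded GnRHR-HEK293 cells. Intracellular calcium was then followed as 480/540 nm fluorescence at 1 s intervals over 3 min.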

[2] = target: KiSS-1 receptor (Homo sapiens) (UniProt Q969F8); test: Human kisspeptin (KISS1R) small molecule agonists, calcium flux assay in KISS1R-HEK293 cells (AID 1920064; active = well fitted activation curve with a large enough effect in the repeat runs; also: potency is read from the fitted curve at half-maximal effect)
Summary of the method: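 Agonist mode: intracellular calcium rise tracked at 1 s intervals over 3 min (480/540 nm) immediately after compound addition to dye-loaded KISS1R-HEK293 stable cells. Each compound tested at 15 concentrations in triplicate.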

[3] = G protein-coupled receptor (GPCR) small molecule agonists, calcium flux assay: HEK293 wild type cell line counter screen (AID 1920065); also: potency is read from the fitted curve at half-maximal effect
Summary of the method: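 Calcium flux counter screen: compound added in agonist mode at 15 concentrations in triplicate to dye-loaded parental HEK293 cells. Fluorescence (480/540) read kinetically for 3 min; ATP served as positive control.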

[4] = p53 small molecule agonists, cell-based qHTS assay with human liver microsomes: qHTS cell viability counter screen (AID 1963579); also: nearly all actives have a fitted effect of over 45% in size
Summary of the method: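 Viability of p53RE-bla cells is measured as CellTiter-Glo luminescence following a 16 h, 37 C incubation with compound, liver microsomes from human donors and NADPH.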

[5] = p53 small molecule agonists, cell-based qHTS assay with rat liver microsomes: qHTS cell viability counter screen (AID 1963580); also: nearly all actives have a fitted effect of over 45% in size
Summary of the method: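 Cytotoxicity counter screen: intracellular ATP measured by CellTiter-Glo luminescence in the same wells as the beta-lactamase reporter read, on HCT-116 p53RE-bla cells exposed 16 h at 37 C to compounds with rat liver microsomes and NADPH, each 0.5 mg/mL final.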

[6] = p53 small molecule agonists, cell-based qHTS assay: qHTS cell viability counter screen (AID 1963581); also: nearly all actives have a fitted effect of over 45% in size
Summary of the method: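 Counter screen read by CellTiter-Glo luminescence (ATP content, 30 min at room temperature), run in the same wells as the beta-lactamase reporter read. HCT-116 p53RE-bla cells saw compounds for 16 h at 37 C.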

[7] = cAMP Responsive Elements (CRE) small molecule agonists, cell-based qHTS assay (AID 1963590)
Summary of the method: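 Agonist mode: compound added to CRE-bla HEK 293T cells (2,000/well, 18 h after plating) for 3 h at 37 C/5% CO2. Reporter activity detected via FRET beta-lactamase substrate, 2 h room-temperature loading.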

[8] = cAMP Responsive Elements (CRE) small molecule antagonists, cell-based qHTS assay (AID 1963591; active = well fitted inhibition curve with a large enough effect in the signal ratio in the repeat runs, not every such curve was filed as active; the % refers to the signal ratio)
Summary of the method: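 Antagonist mode: compounds are added alongside the adenylyl cyclase activator NKH477 (0.25 uM final) to CRE-bla HEK293T cells for 3 h. LiveBLAzer FRET substrate, 2 h at room temperature, reports bla expression.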

[9] = target: Beta-2 adrenergic receptor (Homo sapiens) (UniProt P07550); test: Adrenergic beta2 receptor (ADRB2) small molecule antagonists, cell-based qHTS assay (AID 1963592); also: nearly all actives have a fitted effect of over 50% in size; also: potency is read from the fitted curve at half-maximal effect
Summary of the method: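 Assay format: CHO-ADRB2 cells, 18-20hr seeding at 37C/5% CO2, then compound plus 1nM isoproterenol agonist mix for 0.5hr RT. Homogeneous time-resolved fluorescence cAMP detection after 1hr, expressed as 665/615 nm ratio.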

[10] = target: Beta-2 adrenergic receptor (Homo sapiens) (UniProt P07550); test: Adrenergic beta2 receptor (ADRB2) small molecule agonists, cell-based qHTS assay (AID 1963593);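 also: CHO cells stably overexpressing human ADRB2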
Summary of the method: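 CHO cells stably over-expressing ADRB2 were plated overnight at 37C, then dosed with compounds plus a stimulation mix containing 100uM IBMX and 25uM Ro-20-1724 for 0.5hr at room temperature. cAMP was measured by HTRF competition, 1hr.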

[11] = target: D(2) dopamine receptor (Homo sapiens) (UniProt P14416); test: Dopamine D2 receptor (DRD2) small molecule agonists, cell-based qHTS assay (AID 1963594); also: nearly all actives have a fitted effect of over 35% in size; also: potency is read from the fitted curve at half-maximal effect
Summary of the method: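 HEK293 cells stably expressing human DRD2, pre-treated with PDE inhibitor Ro20-1724 (0.1 mM final) and compound 10 min at room temperature, then stimulated with NKH477 (200nM […]) for 30 min. cAMP read by HTRF (665/620 nm).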

[12] = target: D(2) dopamine receptor (Homo sapiens) (UniProt P14416); test: Dopamine D2 receptor (DRD2) small molecule antagonists, cell-based qHTS assay (AID 1963595; active = well fitted inhibition curve with a large enough effect in the signal ratio in the repeat runs, with a control signal flat; the % refers to the signal ratio)
Summary of the method: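 Cells were plated and grown for 24 h at 37 °C. Ro20-1724 (0.1 mM final) went in first, then compound for 10 min. NKH477 (200 nM) with quinpirole (12 nM) followed for 30 min at RT, then HTRF detection reagents for 1 h.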

[13] = p53 small molecule agonists, cell-based qHTS assay with human liver microsomes (AID 1963577);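 also: p53 response element beta-lactamase reporter cells with liver microsomes plus NADPH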
Summary of the method: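 HLM-supplemented p53RE-bla reporter assay: 16 h compound exposure at 37 C, microsomes and NADPH each 0.5 mg/mL final, read by fluorescence intensity.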

[14] = p53 small molecule agonists, cell-based qHTS assay with rat liver microsomes (AID 1963578)
Summary of the method: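 Quantitative HTS of the Tox21 10K library: p53RE-bla cells, rat liver microsomes plus NADPH at 0.5 mg/mL final each, 16 h at 37 C, beta-lactamase fluorescence detection.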

[15] = p53 small molecule agonists, cell-based qHTS assay (AID 1963582; active = well fitted activation curve with a large enough effect in the signal ratio in the repeat runs, not every such curve was filed as active; the % refers to the signal ratio)
Summary of the method: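 Read-out is beta-lactamase FRET fluorescence after 2 h at room temperature with LiveBLAzer B/G substrate. p53 response element-bla cells were treated 16 h at 37 C with compounds in DMSO, added 5 h after seeding.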

[16] = target: 5-hydroxytryptamine receptor 2A (Homo sapiens) (UniProt P28223); test: 5-hydroxytryptamine receptor 2A (HTR2A) small molecule antagonists, cell-based qHTS assay (AID 1963586); also: nearly all actives have a fitted effect of over 45% in size; also: potency is read from the fitted curve at half-maximal effect
Summary of the method: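 CHO cells stably expressing human HTR2A were plated for 18 h at 37 C, then loaded with calcium dye for 1 h. Compounds were preincubated 5 min at room temperature before DOI (4 nM solution) was added. Kinetic fluorescence was read for 3 min.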

[17] = target: 5-hydroxytryptamine receptor 2A (Homo sapiens) (UniProt P28223); test: 5-hydroxytryptamine receptor 2A (HTR2A) small molecule agonists, cell-based qHTS assay (AID 1963587); also: nearly all actives have a fitted effect of over 30% in size; also: potency is read from the fitted curve at half-maximal effect
Summary of the method: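 CHO cells stably expressing human HTR2A, plated 18 h, loaded with calcium dye 1 h at 37 C. Agonist mode: compounds added and intracellular calcium fluorescence recorded kinetically for 2 min at 1 sec intervals.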

[18] = target: Muscarinic acetylcholine receptor M1 (Homo sapiens) (UniProt P11229); test: Cholinergic receptor muscarinic 1 (CHRM1) small molecule antagonists, cell-based qHTS assay (AID 1963588); also: nearly all actives have a fitted effect of over 40% in size
Summary of the method: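 Compounds were tested at 15 concentrations in three independent runs. Dye-loaded CHRM1-CHO cells were exposed 5 min at room temperature before stimulation by acetylcholine added at 50nM. Intracellular calcium was read kinetically on FDSS for 3 min.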

[19] = target: Muscarinic acetylcholine receptor M1 (Homo sapiens) (UniProt P11229); test: Cholinergic receptor muscarinic 1 (CHRM1) small molecule agonists, cell-based qHTS assay (AID 1963589); also: nearly all actives have a fitted effect of over 35% in size
Summary of the method: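 Agonist-mode calcium-flux screen: compounds at 15 concentrations, three independent runs, were pin-transferred onto dye-loaded human CHRM1-CHO cells. Fluorescence was then recorded kinetically every second over minutes.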
% is scaled to controls: 0 for no effect and ±100 for the full control effect.

Chain of Muscarinic acetylcholine receptor M1 (Homo sapiens) (P11229 whole entry, looked up): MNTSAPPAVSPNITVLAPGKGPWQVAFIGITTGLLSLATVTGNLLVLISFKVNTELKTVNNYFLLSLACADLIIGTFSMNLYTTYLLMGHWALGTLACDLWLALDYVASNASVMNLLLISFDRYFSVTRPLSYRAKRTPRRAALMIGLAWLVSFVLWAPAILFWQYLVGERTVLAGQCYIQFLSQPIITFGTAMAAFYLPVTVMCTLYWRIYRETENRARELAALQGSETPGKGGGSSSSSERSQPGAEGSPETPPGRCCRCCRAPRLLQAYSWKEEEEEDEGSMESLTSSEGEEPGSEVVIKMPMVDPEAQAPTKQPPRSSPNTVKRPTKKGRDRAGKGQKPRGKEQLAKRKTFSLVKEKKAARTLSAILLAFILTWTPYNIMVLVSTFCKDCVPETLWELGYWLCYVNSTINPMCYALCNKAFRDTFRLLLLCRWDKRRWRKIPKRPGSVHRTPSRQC
Chain of Gonadotropin-releasing hormone receptor (Homo sapiens) (P30968 whole entry, looked up): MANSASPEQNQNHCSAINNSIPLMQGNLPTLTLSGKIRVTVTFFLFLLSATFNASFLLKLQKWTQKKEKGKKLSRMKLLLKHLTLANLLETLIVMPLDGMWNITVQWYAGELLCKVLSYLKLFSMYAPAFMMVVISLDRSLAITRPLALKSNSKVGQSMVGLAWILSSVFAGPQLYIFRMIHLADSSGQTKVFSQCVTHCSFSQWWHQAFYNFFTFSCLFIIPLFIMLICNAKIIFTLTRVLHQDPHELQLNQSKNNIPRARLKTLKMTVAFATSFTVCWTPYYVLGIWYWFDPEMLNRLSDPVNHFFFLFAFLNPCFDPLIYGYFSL
Chain of 5-hydroxytryptamine receptor 2A (Homo sapiens) (P28223 whole entry, looked up): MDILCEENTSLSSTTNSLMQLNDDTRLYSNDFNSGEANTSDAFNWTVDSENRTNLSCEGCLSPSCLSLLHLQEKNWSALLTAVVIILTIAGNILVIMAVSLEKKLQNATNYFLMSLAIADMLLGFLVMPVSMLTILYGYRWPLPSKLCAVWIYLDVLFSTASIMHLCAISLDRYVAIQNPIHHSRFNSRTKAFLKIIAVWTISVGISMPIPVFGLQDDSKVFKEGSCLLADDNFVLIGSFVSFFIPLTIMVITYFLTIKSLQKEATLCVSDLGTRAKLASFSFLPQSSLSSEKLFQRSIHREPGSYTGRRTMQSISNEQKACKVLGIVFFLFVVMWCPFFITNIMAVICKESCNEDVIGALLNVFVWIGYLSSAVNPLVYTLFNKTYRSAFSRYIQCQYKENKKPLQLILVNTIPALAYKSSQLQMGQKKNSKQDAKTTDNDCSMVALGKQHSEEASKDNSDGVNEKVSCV
Chain of Beta-2 adrenergic receptor (Homo sapiens) (P07550 whole entry, looked up): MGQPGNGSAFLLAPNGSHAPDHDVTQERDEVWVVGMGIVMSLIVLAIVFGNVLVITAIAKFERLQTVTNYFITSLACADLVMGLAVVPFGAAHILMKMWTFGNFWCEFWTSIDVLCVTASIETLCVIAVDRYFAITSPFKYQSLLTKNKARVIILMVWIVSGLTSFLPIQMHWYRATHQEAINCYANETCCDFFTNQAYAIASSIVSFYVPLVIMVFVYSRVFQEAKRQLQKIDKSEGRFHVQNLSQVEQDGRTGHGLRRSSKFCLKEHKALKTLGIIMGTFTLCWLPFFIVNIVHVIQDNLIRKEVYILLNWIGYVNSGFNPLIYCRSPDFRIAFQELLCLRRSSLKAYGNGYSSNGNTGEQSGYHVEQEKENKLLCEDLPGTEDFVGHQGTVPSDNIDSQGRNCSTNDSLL
Chain of KiSS-1 receptor (Homo sapiens) (Q969F8 whole entry, looked up): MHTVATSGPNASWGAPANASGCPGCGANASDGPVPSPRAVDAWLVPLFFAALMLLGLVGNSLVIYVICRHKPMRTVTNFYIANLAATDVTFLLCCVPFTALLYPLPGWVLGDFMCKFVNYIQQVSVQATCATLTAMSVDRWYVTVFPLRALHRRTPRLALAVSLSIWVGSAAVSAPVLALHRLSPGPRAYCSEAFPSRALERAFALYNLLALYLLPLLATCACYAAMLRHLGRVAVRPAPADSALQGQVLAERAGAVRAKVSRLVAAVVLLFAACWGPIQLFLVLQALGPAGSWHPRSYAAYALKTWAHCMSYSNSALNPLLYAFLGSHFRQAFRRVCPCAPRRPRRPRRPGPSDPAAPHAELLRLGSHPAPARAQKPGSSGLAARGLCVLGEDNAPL
Chain of D(2) dopamine receptor (Homo sapiens) (P14416 whole entry, looked up): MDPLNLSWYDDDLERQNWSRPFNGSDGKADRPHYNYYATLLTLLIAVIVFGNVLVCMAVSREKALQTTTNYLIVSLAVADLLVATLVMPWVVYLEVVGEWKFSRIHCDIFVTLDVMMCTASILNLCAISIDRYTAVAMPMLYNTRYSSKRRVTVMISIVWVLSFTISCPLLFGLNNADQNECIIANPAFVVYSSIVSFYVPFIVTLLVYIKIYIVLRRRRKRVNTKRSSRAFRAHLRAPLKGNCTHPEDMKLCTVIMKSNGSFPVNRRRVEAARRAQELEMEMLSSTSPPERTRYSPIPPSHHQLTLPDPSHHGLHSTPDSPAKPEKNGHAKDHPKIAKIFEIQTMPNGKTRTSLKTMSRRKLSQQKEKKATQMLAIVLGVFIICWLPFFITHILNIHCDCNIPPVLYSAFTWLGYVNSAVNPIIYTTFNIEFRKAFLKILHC

CC(=O)OCC(COC(C)=O)OC(C)=O
inactive: Potency [1] | Potency [2] | Potency [3] | Potency [4] | Potency [5] | Potency [6] | Potency [7] | Potency [8] | Potency [9] | Potency [10] | Potency [11] | Potency [12]

FC(F)(F)c1ccc(Cl)c(Cl)c1
inactive: Potency [1] | Potency [2] | Potency [3] | Potency [13] | Potency [14] | Potency [4] | Potency [5] | Potency [6] | Potency [15] | Potency [16] | Potency [17] | Potency [18] | Potency [19] | Potency [8] | Potency [9] | Potency [10] | Potency [11] | Potency [12]

O=C(O)CS
inactive: Potency [1] | Potency [2] | Potency [4] | Potency [5] | Potency [16] | Potency [17] | Potency [18] | Potency [19] | Potency [7] | Potency [8] | Potency [9] | Potency [10] | Potency [11] | Potency [12]

CC(O)CO (stereo not drawn)
inactive: Potency [1] | Potency [3] | Potency [13] | Potency [14] | Potency [4] | Potency [5] | Potency [6] | Potency [15] | Potency [7] | Potency [8] | Potency [9] | Potency [10] | Potency [11] | Potency [12]

C=CCOC(=O)CC(C)C
inactive: Potency [1] | Potency [2] | Potency [3] | Potency [13] | Potency [14] | Potency [4] | Potency [5] | Potency [6] | Potency [15] | Potency [16] | Potency [17] | Potency [18] | Potency [19] | Potency [7] | Potency [8] | Potency [9] | Potency [10] | Potency [11] | Potency [12]

Clc1ccc(Sc2cc(Cl)c(Cl)cc2Cl)cc1
inactive: Potency [1] | Potency [2] | Potency [3] | Potency [13] | Potency [14] | Potency [4] | Potency [5] | Potency [6] | Potency [15] | Potency [16] | Potency [17] | Potency [19] | Potency [7] | Potency [8] | Potency [9] | Potency [10] | Potency [11] | Potency [12]

NC(N)=S
inactive and 37.5 µM (active): Potency [16]
inactive and 54.9 µM (active): Potency [17]
inactive: Potency [1] | Potency [2] | Potency [13] | Potency [14] | Potency [4] | Potency [5] | Potency [6] | Potency [15] | Potency [18] | Potency [19] | Potency [7] | Potency [8] | Potency [9] | Potency [10] | Potency [11] | Potency [12]

CC(=O)OCC(=O)[C@@]12N=C(C)O[C@@H]1C[C@H]1[C@@H]3CCC4=CC(=O)C=C[C@]4(C)[C@H]3[C@@H](O)C[C@@]12C
inactive: Potency [1] | Potency [2] | Potency [3] | Potency [13] | Potency [14] | Potency [4] | Potency [5] | Potency [6] | Potency [15] | Potency [16] | Potency [19] | Potency [7] | Potency [9] | Potency [11] | Potency [12]

Cc1cccc2ccccc12
inactive: Potency [1] | Potency [2] | Potency [3] | Potency [13] | Potency [14] | Potency [4] | Potency [5] | Potency [6] | Potency [15] | Potency [16] | Potency [17] | Potency [18] | Potency [19] | Potency [7] | Potency [8] | Potency [9] | Potency [10] | Potency [12]

O=S(=O)(O)NC1CCCCC1
inactive: Potency [1] | Potency [2] | Potency [3] | Potency [4] | Potency [5] | Potency [6] | Potency [16] | Potency [17] | Potency [18] | Potency [19] | Potency [7] | Potency [8] | Potency [9] | activation [10] -21.4% [at 19 µM] | Potency [11] | Potency [12]

O=C1OC2(c3ccccc31)c1cc(I)c(O)c(I)c1Oc1c2cc(I)c(O)c1I
inactive: Potency [13] | Potency [14] | Potency [4] | Potency [5] | Potency [6] | Potency [15] | Potency [16] | Potency [18] | Potency [7] | Potency [8]
active: Potency [1] 22.1 µM [middle of 4 runs] | Potency [2] 31.3 µM and 26.8 µM | Potency [3] 39 µM and 22.1 µM and 19 µM | Potency [17] 31.3 µM [middle of 4 runs] | Potency [9] 33.5 µM | Potency [11] 39 µM and 31 µM

c1ccc2c(c1)Cc1ccccc1-2
inactive: Potency [1] | Potency [2] | Potency [13] | Potency [14] | Potency [4] | Potency [5] | Potency [6] | Potency [16] | Potency [17] | Potency [18] | Potency [19] | Potency [7] | Potency [8] | Potency [11] | Potency [12]
